Assay results from the supplement of paper PMC12067926.

tested on: Bacillus 1 (Bacillus foraminis); test: relative growth (AUC of 72 h growth curve relative to DMSO control, dAUC) (ratio); higher = more growth (less inhibition), active = hit call of the paper; details: 20 µM;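 active = growth AUC significantly below the DMSO wells by Dunnett test; inactive = the rest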
Method: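 Environmental bacterial isolates (Iceland stream sediment and Silwood Park soil) and whole stream-sediment communities were grown in LB from a 1:100 dilution with each pesticide at 20 µM (1% DMSO). A600 was read hourly for 72 h and the area under a spline-fitted growth curve (AUC) was computed. dAUC is the mean AUC of 3 biological replicates divided by the mean AUC of the DMSO controls. Significance was tested by Dunnett's test against the DMSO control.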

Structure (SMILES)	relative growth
COP(=S)(OC)Oc1nc(Cl)c(Cl)cc1Cl	1.08 (inactive)
CCC(C)(C)C(=O)OC1=C(c2ccc(Cl)cc2Cl)C(=O)OC12CCCCC2	0.975 (inactive)
CC(C)N(C)S(=O)(=O)NC(=O)c1cc(-n2c(=O)cc(C(F)(F)F)n(C)c2=O)c(F)cc1Cl	0.998 (inactive)
Cc1cc(C2CC2)nc(Nc2ccccc2)n1	0.911 (inactive)
CNC(=O)ON=C(C)SC	0.996 (inactive)
CC1(C)C(C=C(Cl)Cl)C1C(=O)OC(C#N)c1ccc(F)c(Oc2ccccc2)c1 (stereo not given)	0.94 (inactive)
CCC(C)c1ccccc1OC(=O)NC (stereo not given)	1.07 (inactive)
CC(C1CC1)C(O)(Cn1cncn1)c1ccc(Cl)cc1 (stereo not given)	1.09 (inactive)
CNC(=O)c1cc(C#N)cc(C)c1NC(=O)c1cc(Br)nn1-c1ncccc1Cl	0.935 (inactive)
Nc1c([N+](=O)[O-])ccc(Oc2ccccc2)c1Cl	1.02 (inactive)
CC(C)(C)[C@@H](O)[C@H](Oc1ccc(Cl)cc1)n1cncn1	1.03 (inactive)
Oc1ccc(Cl)cc1Cc1cc(Cl)ccc1O	0.81 (inactive)
C#CCOc1ccc(CCNC(=O)C(OCC#C)c2ccc(Cl)cc2)cc1OC (stereo not given)	1.06 (inactive)
CNC(=O)Oc1cccc2ccccc12	1.05 (inactive)
COCc1cnc(C2=NC(C)(C(C)C)C(=O)N2)c(C(=O)O)c1 (stereo not given)	0.985 (inactive)
OC(Cn1cncn1)(c1ccc(F)cc1)c1ccccc1F (stereo not given)	1.07 (inactive)
Fc1ccc([C@]2(Cn3cncn3)O[C@H]2c2ccccc2Cl)cc1 (racemic)	0.994 (inactive)
CO/N=C(/C(=O)OC)c1ccccc1CO/N=C(\C)c1cccc(C(F)(F)F)c1	0.972 (inactive)
CCOc1cc(Oc2ccc(C(F)(F)F)cc2Cl)ccc1[N+](=O)[O-]	0.956 (inactive)
ClC1C(Cl)C(Cl)C(Cl)C(Cl)C1Cl (stereo not given)	1.11 (inactive)

Structure (SMILES)	relative growth
CCC(CC)Nc1c([N+](=O)[O-])cc(C)c(C)c1[N+](=O)[O-]	0.931 (inactive)
CCCN(CCOc1c(Cl)cc(Cl)cc1Cl)C(=O)n1ccnc1	1.07 (inactive)
CNC(=O)CSP(=S)(OC)OC	0.911 (inactive)
COc1ncc(F)c2nc(S(=O)(=O)Nc3c(F)cccc3F)nn12	1.06 (inactive)
CCCCC(C#N)(Cn1cncn1)c1ccc(Cl)cc1 (stereo not given)	0.889 (inactive)
COP(=S)(OC)Oc1ccc(SC)c(C)c1	0.995 (inactive)
CN/C(=N\[N+](=O)[O-])NCc1cnc(Cl)s1	1.03 (inactive)
CCOc1ccc(C(C)(C)COCc2cccc(Oc3ccccc3)c2)cc1	0.954 (inactive)
CC[C@H](C)C1O[C@]2(C=C[C@@H]1C)C[C@@H]1C[C@@H](C/C=C(\C)[C@@H](O[C@H]3C[C@H](OC)[C@@H](O[C@H]4C[C@H](OC)[C@H](NC)[C@H](C)O4)[C@H](C)O3)[C@@H](C)/C=C/C=C3\CO[C@@H]4[C@H](O)C(C)=C[C@@H](C(=O)O1)[C@]34O)O2 (stereo not given in full)	0.928 (inactive)
CC1COC(Cn2cncn2)(c2ccc(Oc3ccc(Cl)cc3)cc2Cl)O1 (stereo not given)	1.11 (inactive)
CC[C@H]1CCC[C@H](O[C@H]2CC[C@H](N(C)C)[C@@H](C)O2)[C@@H](C)C(=O)C2=C[C@@H]3[C@@H](C=C(C)[C@@H]4C[C@@H](O[C@@H]5O[C@@H](C)[C@H](OC)[C@@H](OC)[C@H]5OC)C[C@@H]34)[C@@H]2CC(=O)O1.CC[C@H]1CCC[C@H](O[C@H]2CC[C@H](N(C)C)[C@@H](C)O2)[C@@H](C)C(=O)C2=C[C@H]3[C@@H]4C[C@H](O[C@@H]5O[C@@H](C)[C@H](OC)[C@@H](OC)[C@H]5OC)C[C@H]4C=C[C@H]3C2CC(=O)O1	1.04 (inactive)
CNC(=O)c1cc(Cl)cc(C)c1NC(=O)c1cc(Br)nn1-c1ncccc1Cl	1.01 (inactive)
CC(C)NC(=O)N1CC(=O)N(c2cc(Cl)cc(Cl)c2)C1=O	0.928 (inactive)
CC1(C)C(C=C(Cl)Cl)C1C(=O)OC(C#N)c1cccc(Oc2ccccc2)c1 (stereo not given)	1.11 (inactive)
CC(C)(C)C(O)(CCc1ccc(Cl)cc1)Cn1cncn1 (stereo not given)	0.924 (inactive)
CON(C)C(=O)Nc1ccc(Cl)c(Cl)c1	1.04 (inactive)
O=C(O)CNCP(=O)(O)O	1.04 (inactive)
CC[C@H](C)[C@H]1O[C@]2(C=C[C@@H]1C)C[C@@H]1C[C@@H](C/C=C(\C)[C@@H](O[C@H]3C[C@H](OC)[C@@H](O[C@H]4C[C@H](OC)[C@@H](O)[C@H](C)O4)[C@H](C)O3)[C@@H](C)/C=C/C=C3\CO[C@@H]4[C@H](O)C(C)=C[C@@H](C(=O)O1)[C@]34O)O2.CO[C@H]1C[C@H](O[C@H]2[C@H](C)O[C@@H](O[C@@H]3/C(C)=C/C[C@@H]4C[C@@H](C[C@]5(C=C[C@H](C)[C@@H](C(C)C)O5)O4)OC(=O)[C@@H]4C=C(C)[C@@H](O)[C@H]5OC/C(=C\C=C\[C@@H]3C)[C@]54O)C[C@@H]2OC)O[C@@H](C)[C@@H]1O	0.944 (inactive)
CCOCn1c(-c2ccc(Cl)cc2)c(C#N)c(Br)c1C(F)(F)F	1.1 (inactive)
CN/C(=N/CC1CCOC1)N[N+](=O)[O-] (stereo not given)	1.11 (inactive)
